In the library only some 19% were active in any assay of this set; here they are far more common.
IL-1B inflam inh: inhibitors of inflammasome signaling (IL-1 beta secretion) | THP-1 LPS/ATP IL-1B secretion, AlphaLISA, 16 h; active compounds read low | activity change, % at 57.5 µM | 360,000 tested, 4.7% active | AID 743279; in the data active = activity change below about -50%; inconclusive = mostly about -30% to -49%
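Secreted IL-1B measured by AlphaLISA bead assay after 16 h compound exposure of THP-1 cells; compounds (final up to 57.5 uM) added 1 h before LPS (250 ng/mL) and ATP (1.25 mM) stimulation; lower signal means less secretion.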
HT1080 IDH1KD tx: toxicity to HT-1080 IDH1 knockdown cells (counter line); HT-1080 IDH1 knockdown viability, ATP luminescence, 48 h; Potency, µM (top dose mostly 46.1 µM), for the others: at the highest dose activity, negative = toxicity, usual class: cytotoxic; 360,000 tested, 2% active; AID 686971;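 also: potency is read from the fitted curve at half-maximal effect; 0% = DMSO wells and -100% = cell-free medium wells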
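HT-1080-IDH1KD cells (IDH1 knocked down), 750/well in RPMI with 5% FBS, treated with compound 48 h at 37 degrees C. Viability by CellTiter-Glo luminescence, normalised to DMSO and no-cell wells; concentration-response curves classed.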
HT1080NT lethal: kills 2HG-producing HT-1080-NT fibrosarcoma cells | Potency, µM (highest dose often 46.1 µM), for inactives: top-dose activity, negative = less viability, usual class: cytotoxic | 360,000 tested, 1.6% active | HT-1080-NT fibrosarcoma viability, CellTiter-Glo ATP luminescence, 48 h;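 also: NT is the 2HG producing partner of a matched IDH1 knockdown line; potency is read from the fitted curve at half-maximal effect; 0% = DMSO-treated cells and -100% = media-only wells without cells; nearly all actives have a fitted effect of over 55% in size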
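Fibrosarcoma NT cells, 750 per well in 5% FBS RPMI, were exposed to compound for 48 hours. Viability: CellTiter-Glo luminescence.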
uPA surface inh: cell surface uPA generation inhibition; cell surface uPA generation assay, qHTS; Potency, µM (doses to about 38.3 µM), without a hit: at the top dose activity change, negative = inhibition, most hits filed as inhibitors; 330,000 tested, 0.31% active; active = well fitted inhibition curve with a large enough effect; inconclusive = small, poorly fitted or top-dose-only effect; inactive = no such curve, though single readings can be large or run the other way; tested in mouse RAW 264.7 cells; also: potency is read from the fitted curve at half-maximal effect; nearly all actives have a fitted effect of over 55% in size
DT40 TDP1 CPT: DT40-hTDP1 cell growth loss with CPT; 420,000 tested, 12% active; chicken DT40 Tdp1-/-;hTDP1 cells + 20 nM CPT, ATP luminescence, 48 h; AID 686979; Potency, µM (top dose mostly 46.2 µM), inactives show top-dose activity change, negative = growth inhibition, hits mostly inhibitors; also: potency is read from the fitted curve at half-maximal effect; nearly all actives have a fitted effect of over 55% in size
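Cell growth measured by CellTiter-Glo luminescence after a minimum 48 h, 37 C compound exposure with 20 nM CPT in Tdp1-knockout DT40 cells stably expressing hTDP1, seeded 400/well; qHTS titration format.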
DT40 TDP1 no CPT: qHTS for Inhibitors of human tyrosyl-DNA phosphodiesterase 1 (TDP1): qHTS in cells in absence of CPT; 420,000 tested, 15% active; Potency, µM (doses to about 46.2 µM), inactives show at the top dose activity change, negative = growth inhibition, usual class: inhibitors; DT40 Tdp1-/- hTDP1 cells, no CPT, ATP luminescence, 48 h; also: potency is read from the fitted curve at half-maximal effect; nearly all actives have a fitted effect of over 55% in size
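Chicken DT40 Tdp1-/- cells complemented with human TDP1, screened without camptothecin (DMSO vehicle only), 400 cells/well. Compounds pin-transferred, cells incubated at 37 °C for at least 48 hr. Growth read as ATP-dependent luminescence (CellTiter-Glo, 30 min at RT).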
The depositor's hits bear a star; i = inactive; ? = inconclusive; nt = no result shown; [ ] = another dose, or the depositor's remark. Unless noted, calls follow the shape of the dose curve; as a rule, active = well fitted curve in the direction sought with a large enough effect; inconclusive = small, poorly fitted or top-dose-only effect, or another doubt; inactive = no such curve, though single readings can be large; an effect the other way counts as inactive or inconclusive. Unless noted, % is scaled to controls: 0 for no effect and ±100 for the full control effect.

SMILES	IL-1B inflam inh	HT1080 IDH1KD tx	HT1080NT lethal	uPA surface inh	DT40 TDP1 CPT	DT40 TDP1 no CPT
O=C(CN1CCN(C(=O)c2ccc(-c3nc4ccccc4s3)o2)CC1)Nc1ccccc1Cl	49.5	1.9%	11.7%	1.3%	?	?
CCOC(=O)C1CCN(C(=O)c2ccc(NS(=O)(=O)c3ccc(F)cc3C)cc2)CC1	-97.1*	-4.9%	-3.4%	-7.8%	-24.5%	?
CCCCCCCCCCCCCCCCCCCCCC(=O)Nc1ccn([C@@H]2O[C@H](CO)[C@@H](O)[C@@H]2O)c(=O)n1	nt	nt	nt	nt	2.66µM*	3.35µM*
CCN1CCc2c(sc(NC(=O)c3ccc(S(=O)(=O)N(C)CC4CCCO4)cc3)c2C(N)=O)C1 (configuration not stated)	i	-9.9%	-3.2%	-6.8%	-35.7%	20.6µM*
Cc1ccc(-n2[nH]c(C)c(/C=N/NC(=O)c3ccc(O)cc3O)c2=O)cc1	220.5	10.3µM*	2.06µM*	?	11.6µM*	5.17µM*
CC1CCCN(CCCNC(=O)c2ccc3c(c2)N(Cc2ccc(F)cc2)C(=O)c2ccccc2S3=O)C1 (configuration not stated)	-58.5*	?	?	-7.8%	16.4µM*	?
CC(/C=N/NC(=O)c1nnn(-c2nonc2N)c1CN1CCCCC1)c1ccccc1 (configuration not stated)	4.5	-3.2%	1.9%	-6.1%	?	2.2%
COc1ccc(/C=N/Nc2nnc(C)n2N)cc1OC	28.1	?	?	-7.2%	-28.5%	-20.7%
O=C(C[n+]1ccc(C(=O)c2ccccc2)cc1)Nc1cccc([N+](=O)[O-])c1	-6.9	-20.4%	-17.3%	nt	20.6µM*	16.4µM*
CCOc1cc(C(=O)CSc2nnc(CNc3ccc(Cl)cc3)o2)ccc1NC(=O)CC	-102.8*	?	-22.1%	-14.1%	?	?
Cc1ccc(C)c(S(=O)(=O)NCc2ccc(C(=O)N3CCN(c4ccccc4)CC3)cc2)c1	-62.8*	-5.2%	-1.9%	-5.6%	?	?
Cc1ccc(-c2nc3c(Cl)cc(C(F)(F)F)cn3c2Cc2cccc(F)c2)cc1	10.1	10.0%	17.9%	nt	?	?
c1ccc2c(c1)CCN(c1ncnc3c1[nH]c1ccccc13)C2	-83.5*	?	?	-11.2%	4.61µM*	4.61µM*
COC(=O)[C@]1(Cc2ccccc2)N[C@H](c2ccc(-c3ccccc3)cc2)[C@@H]2C(=O)N(C)C(=O)[C@@H]21	-21.0	?	-9.3%	-22.7%	?	?
O=C(Nc1ccncc1)c1ccc(Br)cc1	-15.1	2.2%	3.2%	-15.0%	?	5.17µM*
COc1ccccc1N(Cc1ccccc1)S(=O)(=O)c1cccc(C(=O)N2CCCCC2)c1	-57.9*	?	?	-10.4%	?	18.4µM*
NC(CO)c1csc(Nc2ccc(C(F)(F)F)cn2)n1 (configuration not stated)	-5.4	-24.7%	-15.2%	nt	?	?
O=C(Cn1c2ccccc2c(=O)c2ccccc21)N/N=C/c1cc([N+](=O)[O-])ccc1N1CCCCCC1	1.1	8.6%	4.2%	1.9%	0.1%	-2.3%
COc1ccc(OC)c(/C=N/NC(=O)CCc2c(C)n[nH]c2C)c1	-8.5	8.0%	6.9%	-1.0%	-13.3%	-27.0%
CCCCN=Cc1c(C)[nH]n(-c2ccccc2)c1=S	-5.2	-2.0%	-0.7%	4.2%	-28.4%	?
O=C(Nc1ccc(Br)cc1)c1cccc(C(=O)Nc2ccc(Br)cc2)c1	nt	nt	nt	nt	?	20.6µM*
[O-]/C(=C(\C(=S)Nc1cccc2ccccc12)[n+]1ccccc1)c1ccc(Cl)s1	-21.0	-6.7%	-2.9%	-4.5%	?	18.4µM*
O=C(c1cc(C2CC2)nn1-c1ccccc1)N1CCN(c2ccc(O)cc2)CC1	-12.8	-15.7%	0.5%	-23.9%	?	?
COc1ccc(/C=N/NC(=O)c2ccoc2C)cc1CN1CCN(c2ccc(F)cc2)CC1	-13.6	0.0%	-2.8%	1.2%	?	14.6µM*
CCN(CC)CCNC(=O)c1ccc(NC(=O)C2CCN(c3ncnc4sc(C)c(C)c34)CC2)cc1	-8.3	?	?	-14.4%	18.4µM*	23.1µM*
SMILES	IL-1B inflam inh	HT1080 IDH1KD tx	HT1080NT lethal	uPA surface inh	DT40 TDP1 CPT	DT40 TDP1 no CPT
Cc1ccc(S(=O)(=O)N(CC(=O)N2CCN(c3ccc(F)cc3)CC2)C2CCCCC2)cc1	-3.4	-8.5%	1.8%	2.7%	?	20.6µM*
CCC(=O)NC(=S)Nc1cccc(NC(=O)c2ccccc2)c1	-5.3	0.6%	-12.6%	-4.9%	6.1%	2.3%
O=C(/C=C/c1ccccc1)OCc1ccccc1	nt	nt	nt	nt	?	-26.8%
CCn1cc(C2=NC(C(C)C)CO2)c2ccccc21 (configuration not stated)	6.2	-0.4%	-2.1%	-4.9%	-20.1%	-25.2%
CCOC(=O)COc1ccc(F)cc1C(=O)c1ccn2nc(-c3ccc(C)cc3)cc2n1	nt	nt	nt	nt	-2.3%	-9.2%
COc1cc(/C=C/c2cc[n+](C)cc2)ccc1OCC(=O)Nc1ccccc1	-16.4	1.0%	12.6%	-0.8%	-3.9%	-28.3%
CC(C)(C)C(=O)Nc1cccc(C(=O)OCc2cc(=O)n3nc(C4CCCCC4)sc3n2)c1	nt	nt	nt	nt	5.4%	-2.9%
CCOC(=O)C1CCCN(C(=O)CCCn2nnnc2CN2CCC(C)CC2)C1 (configuration not stated)	-4.5	2.9%	-1.2%	3.7%	-11.9%	10.5%
CCOc1ccc(CSCCNC(=S)Nc2ccccc2)cc1	3.7	-9.1%	6.1%	0.1%	23.1µM*	23.1µM*
CC(C)n1c(=O)nc(-c2ccccc2)c2cc3c(cc21)OCO3	-5.4	12.9%	4.8%	nt	1.9%	?
COc1ccccc1CNC(=O)C1CCN(C2=NS(=O)(=O)C(c3ccc(C)c(C)c3)=C2C)CC1	nt	nt	nt	nt	16.4µM*	18.4µM*
O=C(Cc1ccc(-c2ccccc2)cc1)Nc1ncccc1O	19.4	-24.8%	-2.2%	-3.6%	-20.0%	1.0%
CCOc1ccc(Oc2ccc(C(F)(F)F)cc2N)cc1	-17.6	-3.2%	-1.0%	3.9%	?	?
CCN(CC)C(=O)c1[nH]cnc1C(=O)N[C@@H](C)C(=O)OCc1ccccc1	-4.9	8.6%	10.8%	-0.8%	?	10.3µM*
Cc1cccc(C)c1NS(=O)(=O)c1ccc2c(c1)NC(=O)CO2	11.4	-9.9%	6.5%	-2.0%	-4.4%	-1.7%
